Rows were chosen to be rich in hits. Some 3% of all compounds tested hit in one or more screens of this group.
IkB signaling – IkB Signaling; ABC-DLBCL IkBa-CBG/CBR dual luciferase ratio, 4 h; response scale: scaled: untreated 0%, proteasome inhibitor 100%; Potency, µM (titrated, usually from 57.1 µM), for the others: at the top dose IkBa stabilization activation; 0.04% of 110,000 active; AID 445, 2006; active = well fitted curve in the direction sought with a large enough effect in the signal ratio, not every such curve was filed as active; inconclusive = small, poorly fitted or top-dose-only effect, or a change in a side signal; the % refers to the signal ratio;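 note: the direction sought is a rising ratio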
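Curves were fitted separately to fusion (green), unfused (red) and ratio luminescence, then classed by r2, magnitude and activity. Cells: OCI-Ly3, 4 h compound plus doxycycline at 37C; 10 uM MG-132 defined full response.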
Imprint erasure – qHTS Assay for Compounds that Induce Erasure of Genomic Imprints | Potency, µM (highest dose often 60.7 µM), inactives show at the top dose activity change, positive = activation, usual class: activators | AID 1948, 2009 | mouse ES Peg3-LacZ reporter, beta-gal luminescence, 40 h | 0.02% of 110,000 active
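Readout: BetaGlo luminescence (5 min, room temp) for LacZ from the normally silent maternal Peg3 allele in female Peg3LacZ-Neo ES cells. Cells 300/well, 40 h, 37C, 5% CO2. Data normalized per plate to negative controls.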
p53ts 39C tox – qHTS Screen for Compounds that Selectively Target Cancer Cells with p53 Mutations: Cytotoxicity of p53ts Cells at the Nonpermissive Temperature | 1.5% of 130,000 active | Potency, µM (doses to about 46.1 µM), for inactives: top-dose activity change, negative = cell killing, hits mostly cytotoxic | H1299-p53A138V viability at 39C, ATP luminescence, 24 h; note: % is set by controls: 0 for no effect and ±100 for the full control effect; nearly all actives have a fitted effect of over 55% in size
p53ts 32C tox – qHTS Screen for Compounds that Selectively Target Cancer Cells with p53 Mutations: Cytotoxicity of p53ts Cells at the Permissive Temperature | H1299-p53A138V at 32C, ATP luminescence viability, 24 h | Potency, µM (top dose mostly 46.1 µM), inactives show top-dose activity change, negative = cytotoxicity, actives largely listed as cytotoxic | 0.93% of 130,000 active | AID 924, 2007;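 note: 0% = DMSO and -100% = full killing by reference compound; nearly all actives have a fitted effect of over 55% in size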
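Cells: H1299 p53ts (A138V), 600/well, pre-incubated 16–30 h at 37C. Cpd up to 46 uM, 24 h, 32C. Readout: ATPlite luminescence, 20 min RT. Normalization: DMSO vs tamoxifen 100 uM. AC50 by Hill equation.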
CRE-bla Fsk – Cell signaling CRE-BLA (Fsk stim). CHO CRE-bla reporter (cAMP response element driving beta-lactamase), forskolin EC10, beta-lactamase ratio. AID 662, 2007. Potency, µM (highest dose often 38.2 µM), inactives show top-dose activity change, negative = inhibition, hits mostly activators. 2.5% of 71,000 active; active = well fitted activation curve with a large enough effect in the signal ratio, with a control signal flat, not every such curve was filed as active; inconclusive = small, poorly fitted or top-dose-only effect, or effect the other way, or a change in a side signal; the % refers to the signal ratio; note: % of control where 0% means no effect
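AC50 values, positive or negative, reflect shifts in EC10 NKH 477-induced CRE-bla reporter activity in CHO cells. Incubation lasted 3 h at 37 °C before CCF4 substrate (2 h, room temperature) and ratiometric 460/530 nm reading.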
Numbers without * were called inactive; [ ] = dose if it differs, or a comment. Unless noted, calls come from the whole dose curve; as a rule, active = well fitted curve in the direction sought with a large enough effect; inconclusive = small, poorly fitted or top-dose-only effect, or another doubt; inactive = no such curve, though single readings can be large; an effect the other way counts as inactive or inconclusive. Potency is the fitted concentration of half-maximal effect.

`CCN(CC)c1ccc(NC(=O)c2cccn2-c2nnc(N3CCCCC3)s2)c(C)c1` gave IkB signaling inconclusive, Imprint erasure -17%[10.9 µM], p53ts 39C tox 23% and p53ts 32C tox 23%.
For N#Cc1c(N)nc2c(c1-c1cccnc1)CCCCC2 the results were IkB signaling -1%, Imprint erasure 12%, p53ts 39C tox 10%, p53ts 32C tox 13% and CRE-bla Fsk inconclusive.
COc1ccc(-n2c(=O)c3ccc(C(=O)NCc4ccc(C)cc4)cc3n(CC(=O)Nc3ccc(F)cc3)c2=O)cc1 was read as IkB signaling inconclusive, Imprint erasure 5%[10.9 µM], p53ts 39C tox 10µM* and p53ts 32C tox -24%.
Screening Cn1nnnc1Sc1ncnc2scc(-c3ccc(F)cc3)c12 returned IkB signaling inconclusive, Imprint erasure -18%, p53ts 39C tox inconclusive, p53ts 32C tox inconclusive and CRE-bla Fsk inconclusive.
O=C(CSc1cn(CC(=O)N2CCCC2)c2ccccc12)Nc1ccc(Cl)cc1 was read as IkB signaling inconclusive, Imprint erasure -15%[10.9 µM], p53ts 39C tox 13µM* and p53ts 32C tox -4%.
Screening Cc1ccccc1-n1nc(CO)c(C(=O)NCC(c2ccccc2)c2ccccc2)n1 returned IkB signaling inconclusive, Imprint erasure -11%[10.9 µM], p53ts 39C tox inconclusive and p53ts 32C tox 46%.
Cc1cccc(C(=O)Nc2sc3c(c2C(=O)Nc2ccccc2)CCC3)c1 was read as IkB signaling inconclusive, Imprint erasure -3%[10.9 µM], p53ts 39C tox -3% and p53ts 32C tox 6%.
For O=c1[nH]c(Nc2nc3ccccc3o2)nc2c1CCCC2 the results were p53ts 39C tox inconclusive and p53ts 32C tox 13µM*.
COc1ccc(-c2cc(=O)c3ccccc3s2)cc1 was read as IkB signaling 6%, Imprint erasure -69%, p53ts 39C tox 25µM*, p53ts 32C tox 13µM* and CRE-bla Fsk -3%.
Screening Cn1nc(-c2ccc(Cl)cc2)c2cc(C(=O)NCCN3CCOCC3)sc21 returned IkB signaling 0%, Imprint erasure -15%, p53ts 39C tox -8%, p53ts 32C tox 0% and CRE-bla Fsk inconclusive.
Screening COc1ccc(-n2ncc3c(N4CCCCC4)ncnc32)cc1 returned p53ts 39C tox 3.2µM* and p53ts 32C tox 2.5µM*.
Cc1cc(OC(C)C(=O)N(Cc2ccc(N(C)C)cc2)Cc2ccco2)ccc1Cl (centres undefined) was read as IkB signaling inconclusive, Imprint erasure 10%[10.9 µM], p53ts 39C tox -15% and p53ts 32C tox 0%.
Cc1cc(-c2nnco2)c(C)n1-c1ccccc1 was read as IkB signaling 0%, Imprint erasure -14%, p53ts 39C tox inconclusive, p53ts 32C tox -28% and CRE-bla Fsk inconclusive.
Cc1cc(C)c2ccc(N)nc2c1O was read as IkB signaling 5µM*, Imprint erasure -26%, p53ts 39C tox inconclusive, p53ts 32C tox -22% and CRE-bla Fsk inconclusive.
Screening N#Cc1cccc(-c2nc(NCc3cccs3)c3ccccc3n2)c1 returned IkB signaling 1%[11.4 µM], Imprint erasure 6.3µM*, p53ts 39C tox -24%, p53ts 32C tox -17% and CRE-bla Fsk inconclusive.
`CN(Cc1ccco1)c1ncnc2ccc(-c3cccc(NS(C)(=O)=O)c3)cc12` gave IkB signaling 0%[11.4 µM], Imprint erasure -41%, p53ts 39C tox -8%, p53ts 32C tox -1% and CRE-bla Fsk 1.3µM*.
For CC1N/C(=C\C(=O)c2ccccc2)N(O)C1(C)C (centres undefined) the results were IkB signaling 0%, Imprint erasure -19%, p53ts 39C tox 13µM*, p53ts 32C tox 10µM* and CRE-bla Fsk -4%.
For CCCCS(=O)(=O)CC(O)CSc1nc(-c2ccc(C)cc2)cc(-c2ccccc2)c1C#N (centres undefined) the results were IkB signaling -1%, Imprint erasure -7%[10.9 µM], p53ts 39C tox 3% and p53ts 32C tox 21%.
`CCN(CC)S(=O)(=O)c1ccc2c(c1)N(CC(=O)Nc1ccc(OC)cc1)C(=O)CS2` gave IkB signaling 1%, Imprint erasure -12%[10.9 µM], p53ts 39C tox 0% and p53ts 32C tox 0%.

Source: PubChem (National Center for Advancing Translational Sciences (NCATS))
